We go through 52 molecules from ChEMBL document CHEMBL4513216, “Probing the Open Global Health Chemical Diversity Library for Multistage-Active Starting Points for Next-Generation Antimalarials” (ACS Infect Dis, 2020).

About 8,600 (12%) of roughly 69,000 compounds showed an effect of 50% or more. Shown is part of a subset that was picked to be rich in strong results.

This experiment concerns Plasmodium berghei. As to the kind of experiment: Screen against P. berghei liver stage (PbLuc), transformed with Luciferase, at 10uM. Type of experiment: functional, HepG2. The conditions noted are these: tested at 10 uM.
For the molecule `O=C(NCCO)C1CN(c2cncnc2)CCO1` (configuration not stated), the INHIBITION worked out at 3.91%.

For the molecule `O=C(NCc1ccco1)c1cccc(CN2CCCC2CO)c1` (configuration not stated), the INHIBITION is given as 5.58%.

Consider `O=C(c1ccccn1)N1C[C@H]2CC[C@@H](C1)N(C(=O)CCC1CCCC1)C2`, for which the INHIBITION is on record as -36.6%.

As for `Cc1cc(O)cc(=O)n1CCCC(=O)Nc1n[nH]c2cccc(F)c12`, the INHIBITION is listed as 5.03%.

On to `COCCC(=O)N1CCC2(COCc3cnc(N(C)C)nc32)C1` (configuration not stated), for which the INHIBITION is 53.2%.

Turning to `O=C(CCCc1ccccc1)N1CCC(Nc2cccnn2)CC1`, the INHIBITION is -6.44%.

`CN(CCCc1cc(-c2ccc(F)cc2)n(C)n1)CC(N)=O`: the INHIBITION came out at -65.6%.

For the molecule `CNc1cc(N2CCCC2CNCc2cscn2)ncn1` (configuration not stated), the INHIBITION came out at -2.35%.

`COc1ccc(-c2ccnc3nc(N4CCCCC4)[nH]c(=O)c23)cc1`: the INHIBITION was 30.8%.

In the case of `O=C(C1CCOC1)N1CCC2(CC1)COCCN(Cc1ccncc1)C2` (configuration not stated), the INHIBITION stood at 1.94%.

For `COc1ccc(Br)c(NC(=O)NCc2ncnn2C)c1`, the INHIBITION is 13.8%.

Take `COc1ccc(S(=O)(=O)C(F)(F)F)cc1NC(=O)CSC`: the INHIBITION stood at 63.7%.

In the case of `Cc1noc(CN(C)C(=O)c2n[nH]c(N)c2-c2ccccc2)n1`, the INHIBITION was found to be 1.98%.

As for `CCN(Cc1ccccn1)C1CCN(c2ccccc2)C1=O` (configuration not stated), the INHIBITION came out at -31.1%.

Take `Cc1ccc(CN2CCc3ncnc(-c4ccc(F)cc4)c3CC2)o1`: the INHIBITION is 13.7%.

Consider `O=C(Cc1ccsc1)N1CCC(c2ccncc2)CC1`, for which the INHIBITION was 45.2%.

`COCc1nc(N(C)C)ncc1C(=O)OC`: the INHIBITION was found to be 66.5%.

Regarding `CCOc1cc(F)ccc1NC(=O)N(C)Cc1cnn(C)c1`, the INHIBITION was 4.71%.

Consider `COc1ccc(-c2nccnc2C2CCN(C(C)=O)CC2)cc1`, for which the INHIBITION was found to be 40.9%.

`O=C1NCCN1C1CCN(Cc2coc(-c3ccc(F)cc3)n2)CC1`: the INHIBITION stood at 52.5%.

Turning to `COC(=O)CN(C(=O)c1cc(C(C)C)no1)c1cccc(F)c1`, the INHIBITION is 7.38%.

Consider `CNC(=O)C1CCN(c2nc3nc[nH]c(=O)c3s2)CC1`, for which the INHIBITION was 24.7%.

Take `O=C(NCc1ccco1)[C@@H]1COC[C@H]2CN(c3ncc(F)cn3)C[C@H]21`: the INHIBITION came to 3.88%.

As to `CC(=O)c1cnc(NCCCN2CCOCC2)nc1C`, the INHIBITION is recorded as -4.96%.

As to `O=C1CC2(CCN(CC3CCOC3)CC2)c2ccccc2N1CC1CC1` (configuration not stated), the INHIBITION came to 9.97%.

In the case of `COc1ccc(CN2C[C@H]3C[C@H](CN(C)C)O[C@H]3C2)cc1`, the INHIBITION was 28.4%.

Take `CC(=O)N1CCN(C(=O)c2ccc3ccn(C)c3c2)CC1`: the INHIBITION amounted to 63.3%.

As for `CCC1CCN(CCn2cnc3c(C)csc3c2=O)CC1`, the INHIBITION came out at -7.25%.

Regarding `CCCN(Cc1nc2ccccc2[nH]1)Cc1ccccc1OC`, the INHIBITION worked out at 82.3%.

Regarding `Cn1cc(CN2CCC3(CCCCN3S(C)(=O)=O)CC2)cn1`, the INHIBITION worked out at 27.6%.

Regarding `O=C(C1CC1)N1CCC2(COCc3cnc(NCc4ccco4)nc32)C1` (configuration not stated), the INHIBITION is recorded as -3.33%.

With `CC(=O)N1CCC2(CN(CC3CCCC3)C2)C1`, the INHIBITION amounted to 39.5%.

For `Cc1cc2c(cc1Cl)C=CC1(CCN(CC(=O)N3CCCC3)CC1)O2`, the INHIBITION is on record as 85.5%.

On to `c1cc2c(cc1CN1CC[C@H]3CO[C@H](CN4CCCC4)[C@H]3C1)OCO2`, for which the INHIBITION was 10.5%.

For the molecule `CSCCC(=O)N1CC[C@@H](N2CCN(c3ccccc3F)CC2)[C@H](O)C1`, the INHIBITION was 48.9%.

In the case of `COC(=O)c1cccc(C2CNCCN2C(C)=O)c1` (configuration not stated), the INHIBITION was 24.99%.

Consider `O=c1[nH]c2nc(N3CCOCC3)ncc2c(=O)n1-c1cccc(F)c1`, for which the INHIBITION came to 31.7%.

Regarding `Cc1ncsc1CCNC(=O)Cn1nc(C)n(Cc2ccccc2)c1=O`, the INHIBITION was -171%.

Consider `Cc1ccc(-c2cc(N)c(=O)n(CC(=O)NCC3CCCCC3)n2)s1`, for which the INHIBITION is on record as 39.2%.

On to `CCNC(=O)[C@@H]1C[C@H](N)CN1C(=O)CCc1ccc(C)c(C)c1`, for which the INHIBITION was 30.9%.

As for `CC(C)NC(=O)C1CCC2(CCN(c3ncccn3)CC2)CO1` (configuration not stated), the INHIBITION is reported as 15.7%.

Consider `Cc1nn(C)cc1CN1CCCCCC1c1ccc(Cl)cc1` (configuration not stated), for which the INHIBITION amounted to 13.6%.

With `CC1CCCN(Cc2c(C3CCOCC3)[nH]c3ncccc23)C1` (configuration not stated), the INHIBITION is recorded as 59.7%.

For `CS(=O)(=O)NC1CCN(c2cccc(F)c2C#N)CC1`, the INHIBITION amounted to -12.1%.

Consider `CCC(CNC(=O)c1ccc(=O)[nH]n1)N1CCc2ccccc2C1` (configuration not stated), for which the INHIBITION is recorded as 28.5%.

On to `Cc1cc(CNCC2Cn3nnc(C)c3CO2)oc1C` (configuration not stated), for which the INHIBITION stood at 60%.

With `Cc1cccc(C(=O)N2CCSCC2)c1NC(=O)c1ccsc1`, the INHIBITION was 1.56%.

Consider `Cc1ccc(C(=O)N(C)Cc2ccc(Br)s2)c(=O)[nH]1`, for which the INHIBITION was 37.4%.

In the case of `COCCNC(=O)[C@@H]1C[C@@H]2CCN(c3ncccn3)C[C@H]2O1`, the INHIBITION came to 4.57%.

On to `c1ccc(C2CCCN(c3ncnc4c3CCNC4)CC2)cc1` (configuration not stated), for which the INHIBITION came to 83.9%.

With `CC[C@H](C)[C@H](N)C(=O)N1CC(=O)c2sc(NCc3ccccc3)nc2C1`, the INHIBITION is recorded as 61.9%.

In the case of `O=C(c1ccc(S(=O)(=O)NCc2ccon2)cc1)N1CCNCC1`, the INHIBITION is listed as 41.3%.
